{
  "source": "PubChem BioAssay (NCATS)",
  "note": "Where “and” joins values, the source holds several entries; their conditions need not be identical. Identical values can stand only once. Values without a mark were called inactive. Records with an inconclusive call do not appear. Calls of active or inactive are those of the source. Unless noted, calls follow the shape of the full dose curve.",
  "data": [
    {"assay": "Cell Viability - LYMP2-026 (AID 989; active = well fitted cell-killing curve with a large enough effect;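 also: cells exposed to compound for 24 h at 37 °C; % is scaled to controls: 0 for no effect and ±100 for the full control effect; nearly all actives have a fitted effect of over 50% in size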)", "settings": "LYMP2-026 lymphoblastoid cell viability, qHTS; series mostly up to 92.2 µM", "in_short": "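Cells are seeded at 2500 per well and held 5 hr at 37 C. Compounds are added in concentration series for 24 hr, then CellTiter-Glo reagent is applied and luminescence read.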", "values": [
      {"smiles": "COS(C)(=O)=O", "outcome": "inactive"}
    ]},
    {"assay": "Cell Viability - LYMP1-002 - Assay at 24 hr (AID 993; active = well fitted cell-killing curve with a large enough effect; also: % is scaled to controls: 0 for no effect and ±100 for the full control effect)", "settings": "LYMP1-002 lymphoblastoid cells viability; series mostly up to 92.2 µM", "in_short": "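Acute toxicity is measured as concentration-dependent loss of cellular ATP in a human lymphoblastoid line (Coriell LYMP1-002) after 24 h treatment in complete medium. ATP is quantified by luciferase luminescence and AC50 derived by Hill modelling.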", "values": [
      {"smiles": "Cc1occc(=O)c1O", "outcome": "inactive"},
      {"smiles": "CC1=CC(=O)CC(C)(C)C1(O)/C=C/C(C)=C\\C(=O)O", "note": "(centres undefined)", "outcome": "inactive"},
      {"smiles": "COS(C)(=O)=O", "outcome": "inactive"}
    ]},
    {"assay": "Cell Viability - LYMP1-002 - Assay at 40 hr (AID 994; active = well fitted cell-killing curve with a large enough effect;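 also: 0% = DMSO only and full inhibition = 92 µM tetraoctylammonium bromide; nearly all actives have a fitted effect of over 60% in size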)", "settings": "LYMP1-002 lymphoblastoid cell viability; series mostly up to 92.2 µM", "in_short": "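Cells are plated at 2500 per well and rested 5 hr at 37 C. Compounds are added and incubated 40 hr at 37 C. CellTiter-Glo reagent is added for 30 min at room temperature before luminescence is read.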", "values": [
      {"smiles": "Cc1occc(=O)c1O", "outcome": "inactive"},
      {"smiles": "CC1=CC(=O)CC(C)(C)C1(O)/C=C/C(C)=C\\C(=O)O", "note": "(centres undefined)", "outcome": "inactive"},
      {"smiles": "COS(C)(=O)=O", "outcome": "inactive"}
    ]},
    {"assay": "qHTS Assay for Lipid Storage Modulators (AID 1519); also: % is scaled to controls: 0 for no effect and ±100 for the full control effect", "settings": "Drosophila S3 cells, BODIPY lipid droplet/cell ratio, laser cytometry; at 57.5 µM (top of the series); cells loaded with oleic acid", "in_short": "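Cells seeded at 5,000 per well were treated with compounds over a concentration series and loaded with oleic acid (400 uM, as added). Lipid droplet fluorescence (488 nm excitation, 500-530 nm channel) was read by laser-scanning cytometry and normalized to 20 uM Triacsin C.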", "values": [
      {"smiles": "CN(Cc1ccco1)c1ccnc(-c2cccc(NS(C)(=O)=O)c2)n1", "activity change, negative = inhibition": "9.05%"},
      {"smiles": "Cc1cccc(CNc2ncncc2-c2ccccc2C(F)(F)F)c1", "activity change, negative = inhibition": "4.45%"},
      {"smiles": "COc1ccccc1-c1ccc2ncnc(N(C)C)c2c1", "activity change, negative = inhibition": "4.68%"},
      {"smiles": "COc1cccc(Nc2ncc3nc(C)c(=O)n(CCC#N)c3n2)c1", "activity change, negative = inhibition": "-10.8%"},
      {"smiles": "Cn1cccc1C(=O)N1CCC2(CC1)CN(Cc1cc(C(F)(F)F)cc(C(F)(F)F)c1)C2", "activity change, negative = inhibition": "-8.03%"},
      {"smiles": "COc1ccc2[nH]cc(CCNc3ncnc4ccc(-c5ccc(C(=O)N(C)C)cc5)cc34)c2c1", "activity change, negative = inhibition": "0.717%"},
      {"smiles": "CN(C)Cc1ccccc1-c1ccc2ncnc(NCc3ccccc3)c2c1", "activity change, negative = inhibition": "5.57%"},
      {"smiles": "Cc1cccc(CNc2cc(-c3ccc(C(=O)N(C)C)cc3)ncn2)c1", "activity change, negative = inhibition": "0.763%"},
      {"smiles": "COc1ccc2[nH]cc(CCNc3cc(-c4ccoc4)ncn3)c2c1", "activity change, negative = inhibition": "11%"},
      {"smiles": "Cc1cccc(CNc2ccnc(-c3ccc(C(=O)N(C)C)cc3)n2)c1", "activity change, negative = inhibition": "7.06%"},
      {"smiles": "CN(C)Cc1ccccc1-c1nc(N(C)Cc2ccco2)c2ccccc2n1", "activity change, negative = inhibition": "6.11%"},
      {"smiles": "Cc1cccc(CNc2nc(-c3ccoc3)nc3ccccc23)c1", "activity change, negative = inhibition": "11.1%"},
      {"smiles": "Cc1occc(=O)c1O", "activity change, negative = inhibition": "8.81%"},
      {"smiles": "CC1=CC(=O)CC(C)(C)C1(O)/C=C/C(C)=C\\C(=O)O", "note": "(centres undefined)", "activity change, negative = inhibition": "8.24% and 1.12%"},
      {"smiles": "CNc1nc(-c2ccccc2OC)nc2ccccc12", "activity change, negative = inhibition": "2.04%"},
      {"smiles": "COc1ccccc1-c1cncnc1NCc1cccc(C)c1", "activity change, negative = inhibition": "10.8%"},
      {"smiles": "CC(=O)N1CCC2(CC1)CCN(c1ccncc1)CC2", "activity change, negative = inhibition": "-1.07%"},
      {"smiles": "Cc1nc2cnc(N(C)C)nc2n(Cc2cccs2)c1=O", "activity change, negative = inhibition": "3.99%"},
      {"smiles": "c1ccc2c(Nc3ccncc3)nc(-c3ccoc3)nc2c1", "activity change, negative = inhibition": "14.9%"},
      {"smiles": "COCC(=O)N1CCC2(CCN(Cc3ccncc3)CC2)CC1", "activity change, negative = inhibition": "3.65%"},
      {"smiles": "CS(=O)(=O)Nc1cccc(-c2nc(N3CCOCC3)c3ccccc3n2)c1", "activity change, negative = inhibition": "2.88%"},
      {"smiles": "COS(C)(=O)=O", "activity change, negative = inhibition": "5.21%"},
      {"smiles": "Cc1cccc(CNc2nc(-c3cccc(NS(C)(=O)=O)c3)nc3ccccc23)c1", "activity change, negative = inhibition": "1.31%"},
      {"smiles": "CNc1ncnc2ccc(-c3ccccc3OC)cc12", "activity change, negative = inhibition": "1.03%"},
      {"smiles": "N#CCCn1c(=O)cnc2cnc(N3CCNCC3)nc21", "activity change, negative = inhibition": "4.17%"},
      {"smiles": "CC(C)NC(=O)N1CCC2(CC1)CCN(C(=O)c1cnccn1)CC2", "activity change, negative = inhibition": "0.356%"},
      {"smiles": "COc1ccc2[nH]cc(CCNc3ncnc4ccc(-c5ccccc5CN(C)C)cc34)c2c1", "activity change, negative = inhibition": "7.35%"},
      {"smiles": "COCCNc1nc(-c2cccc(OC)c2)nc2ccccc12", "activity change, negative = inhibition": "-5.01%"},
      {"smiles": "CN(C)c1ccc(-c2cc(NCc3cccnc3)ncn2)cc1", "activity change, negative = inhibition": "7.63%"},
      {"smiles": "COc1ccc2[nH]cc(CCNc3ncncc3-c3ccccc3CN(C)C)c2c1", "activity change, negative = inhibition": "2.99%"},
      {"smiles": "Cc1ccccc1-c1nc(-n2ccnc2)c2ccccc2n1", "activity change, negative = inhibition": "5.99%"},
      {"smiles": "COc1ccccc1CNc1ccnc(-c2ccccc2C(F)(F)F)n1", "activity change, negative = inhibition": "5.29%"},
      {"smiles": "COc1ccccc1-c1nc(NCc2cnc(C)cn2)c2ccccc2n1", "activity change, negative = inhibition": "7.28%"},
      {"smiles": "COc1ncc2nc(-c3ccc(Cl)cc3)c(=O)n(-c3ccccc3)c2n1", "activity change, negative = inhibition": "-0.888%"},
      {"smiles": "COCCNc1ncnc2ccc(-c3ccccc3CN(C)C)cc12", "activity change, negative = inhibition": "12.3%"},
      {"smiles": "COc1ccc(C(=O)N2CCC3(CCN(C(=O)Nc4cccc(F)c4)CC3)CC2)cc1", "activity change, negative = inhibition": "6.16%"},
      {"smiles": "Cc1cccc(CNc2ccnc(-c3ccccc3CN(C)C)n2)c1", "activity change, negative = inhibition": "3.61%"}
    ]}
  ]
}
